Bioassay records deposited in PubChem by The Scripps Research Institute Molecular Screening Center.
ASK1 primary: ASK1 kinase inhibitors, primary screen, biochemical, AlphaScreen | Mitogen-activated protein kinase kinase kinase 5 (Homo sapiens), Q99683 | AlphaScreen MKK6 phosphorylation by ASK1, luminescence | inhibition, % at 7.44 µM | hit rate 0.99% among 22,000; in the data active = inhibition above about 35%;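 note: 0% = median of compound wells and 100% = no enzyme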
ULK1 inh: ULK1 kinase inhibitors, primary screen, biochemical, AlphaScreen | inhibition, % at 5.96 µM | AlphaScreen Atg13 phosphorylation by ULK1, luminescence | hit rate 1.9% among 30,000; in the data active = inhibition above about 43%;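 note: 0% = median of compound wells and 100% = no enzyme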
AlphaScreen intf: AlphaScreen signal interference by compounds, dose response, artefact control for ASK1 inhibitor project, biochemical, TruHits beads; hit rate 20% among 220; IC50, µM; shares compounds with ASK1 primary; signal interference counterscreen;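 active = IC50 of 10 µM or lower in the counterscreen; inactive = IC50 above 10 µM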;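 note: loss of AlphaScreen light from TruHits beads alone with no ASK1 enzyme present; potency of signal reduction so a low IC50 flags an assay artifact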
An asterisk follows results filed as active; i = inactive; nt = not tested or not shown; ! = not confirmed by another sample. This is a sample that favours compounds with a hit; in the whole collection about 2.5% have one here.

SMILES	ASK1 primary	ULK1 inh	AlphaScreen intf
Cc1nc(NC(C)c2ccccc2)cc(-c2ccccn2)n1 (stereo not given)	nt	-6	nt
O=C(Nc1ccc2[nH]ncc2c1)C1CCN(C(=O)[C@H](O)c2cccc(Cl)c2)CC1	-22	0	nt
COc1cc2nc(NC3CCN(Cc4ccccc4)CC3)nc(Nc3ccc(N4CCOCC4)cc3)c2cc1OC	39*	14	8.3*
COc1ccc(CCNc2nc(Nc3ccc(N4CCOCC4)cc3)nc3c2ncn3-c2ccccc2)cc1	37*	12	i
c1cc(-c2ccc3[nH]ncc3c2)nc(Nc2ccc(N3CCOCC3)cc2)n1	38*	65*	>19
CC(=O)Nc1ccc(Nc2ccnc(-c3ccc(C(=O)N4CCN(C)CC4)cc3)n2)cc1	-2	-10	nt
COc1cc(Nc2nc(NCCN(C(C)C)C(C)C)c3[nH]cnc3n2)cc(OC)c1OC	5	10	nt
Nc1nc(Nc2ccc3ncccc3c2)nc2c1ncn2CCN1CCCC1=O	4	3	nt
Cc1cnc(Nc2nc3ccccc3n2C)nc1Nc1ccc(N2CCOCC2)cc1	39*	30	>22
COc1ccc(CCNc2nc(Nc3cccc(N(C)C)c3)nc3c2ncn3C(C)C)cc1	37*	9	>20
CN1CCN(C(=O)c2ccc(-c3cccc(C(=O)NCc4cccnc4)n3)cc2)CC1	6	9	nt
COc1cc2nc(Nc3nc4ccccc4n3C)nc(Nc3ccc(NC(C)=O)cc3)c2cc1OC	72*	-52	9.7*
CN1CCN(c2ccc(-c3ccc(C(=O)NCc4cccc(C(F)(F)F)c4)s3)cc2)CC1	-3	20	nt
CC(=O)Nc1ccc(Nc2nc(NCc3cccnc3)nc3c2ncn3C2CCCCC2)cc1	-7	10	nt
Cc1onc(-c2ccnc(Nc3ccc(N4CCOCC4)cc3)c2)c1-c1ccc(F)cc1	26	-3	nt
C=CC[C@@H]1/C=C(\C)C[C@H](C)C[C@H](OC)[C@H]2OC(O)(C(=O)C(=O)N3CCCC[C@H]3C(=O)O[C@H](/C(C)=C/[C@@H]3CC[C@@H](O)[C@H](OC)C3)[C@H](C)[C@@H](O)CC1=O)[C@H](C)C[C@@H]2OC	nt	-15	nt
N[C@H](Cc1ccc(Cl)c(Cl)c1)c1nc2ccc(-c3ccncc3)cc2[nH]1	4	-13	nt
COc1cc2nc(Nc3ccc(N4CCOCC4)cc3)nc(NCc3cccc(C(F)(F)F)c3)c2cc1OC	52*!	-15	6.2*
COc1ccc(-c2nc(C)cc(Nc3ccc(N4CCOCC4)cc3)n2)cn1	27	1	nt
c1ccc(OCCNc2nc(Nc3ccc(-n4ccnc4)cc3)nc3c2ncn3C2CCCCC2)cc1	49*	14	>20
O=C(NCc1ccccc1)c1cnc(-c2ccc3[nH]ccc3c2)s1	13	10	nt
Cc1cccc(CSc2nnc3n2CCN3c2ccccc2)c1	nt	-2	nt
NC(Cc1cc(I)c(Oc2ccc(O)c(I)c2)c(I)c1)C(=O)O (stereo not given)	nt	-7	nt
CCN(CC)C(=O)C1CCCN(c2ncc(C(N)=O)s2)C1 (stereo not given)	7	2	nt
c1ccc(N2CCN(c3nc(Nc4ccc(N5CCOCC5)cc4)c4ncn(-c5ccsc5)c4n3)CC2)nc1	45*	-3	>20
SMILES	ASK1 primary	ULK1 inh	AlphaScreen intf
Nc1nc(NCCN2CCOCC2)cc(Nc2ccc(C(F)(F)F)cc2)n1	6	-13	nt
COc1cc(Nc2nc(NC3CCN(Cc4ccccc4)CC3)c3[nH]cnc3n2)cc(OC)c1OC	18	6	nt
FC(F)(F)c1ccc(Cn2cnc3c(NCc4ccccc4)nc(-c4ccc(N5CCOCC5)nc4)nc32)cc1	45*	2	>20
Cn1c(Nc2cccc(C(=O)NCc3cccc(C(F)(F)F)c3)n2)nc2ccccc21	-6	-34	nt
COc1ccc(-c2nc(NCCO)c3ncn(Cc4ccc(C(F)(F)F)cc4)c3n2)cn1	-21	-65	nt
Oc1ccc(CCNc2nc(N3CCN(c4ccccn4)CC3)nc3c2ncn3-c2ccsc2)cc1	39*	2	>21
Cn1c(=O)[nH]c(N2CCc3ccccc3C2)c(Cc2ccc([N+](=O)[O-])cc2)c1=O	nt	-2	nt
Cc1noc(C)c1-c1nc2ncnc(Nc3ccc(N4CCOCC4)cc3)c2[nH]1	20	26	nt
O=C(Nc1ccc(-c2ncnc3[nH]ccc23)cc1)C1COc2ccccc2O1 (stereo not given)	38*	41	>19
c1cn(-c2ccc(Nc3nc4ncnc(Nc5ccc6c(c5)OCO6)c4[nH]3)cc2)cn1	39*	11	>22
COc1ccc(-c2nc(C)cc(Nc3ccc(N4CCOCC4)cc3)n2)cc1	50*	0	i
COc1ccc(-c2cccc(C(=O)Nc3ccccc3)c2)cn1	-15	-8	nt
COc1cccc(CNC(=O)Cc2ccc(-c3cn[nH]c3)cc2)c1	-4	0	nt
Cc1ccc(-c2ncn(-c3ccc(Nc4nccc(-c5cncc(N6CCOCC6)c5)n4)cc3)n2)cn1	41*	3	>19
O=C(NCCN1CCOCC1)c1cccc(Nc2ccc3ncccc3c2)n1	-12	1	nt
COc1ccc(C(=O)Nc2cccc(-n3c(C)nc4ncccc4c3=O)c2)cc1OC	nt	-2	nt
CC(=O)Nc1ccc(NC(=O)c2ccnc(NCCN3CCOCC3)c2)cc1	-2	2	nt
Cc1n[nH]c(C)c1-c1ccc2cnc(Nc3ccc(-n4cnc(N5CCOCC5)n4)cc3)nc2c1	-51	-7	nt
Cc1cc(Nc2ccc(OCCN3CCCCC3)cc2)nc(Nc2ccc(N3CCOCC3)cc2)n1	10	9	nt
CC(C)n1cnc2c(Nc3ccc(Oc4ccccc4)cc3)nc(N3CCOCC3)nc21	42*	17	>20
CC(C)n1cnc2c(Nc3ccc4c(c3)OCO4)nc(Nc3cccc(N(C)C)c3)nc21	37*	16	>20
NC(=O)c1ccccc1Nc1ccnc(Nc2ccc(N3CCOCC3)cc2F)c1	5	-8	nt
COc1ccc(-c2ccc(C(=O)NCc3ccccc3)s2)cc1	-18	1	nt
CC(C)n1c(Nc2ncccn2)nc2c(NCCOc3ccccc3)ncnc21	-8	-14	nt
O=C1CCCN1CCn1cnc2c(NC3CC3)nc(N3CCN(c4ccccn4)CC3)nc21	-5	2	nt
SMILES	ASK1 primary	ULK1 inh	AlphaScreen intf
CC(C)n1cnc2c(NCc3cccnc3)nc(-c3ccc(N4CCOCC4)nc3)nc21	5	7	nt
COc1cc(Nc2nc(Nc3ccc(N4CCOCC4)cc3)c3ncn(Cc4ccc(C(F)(F)F)cc4)c3n2)cc(OC)c1OC	37*	4	>18
CCNC(=O)CC1S/C(=N\N=C(/C)c2cccc(NC(C)=O)c2)NC1=O (stereo not given)	nt	5	nt
O=C(NCCCN1CCCC1=O)c1ccc2nc(N3CCC(N4CCOCC4)CC3)sc2c1	-12	-2	nt
Cc1ccc(-c2ncn(-c3ccc(Nc4nccc(-c5cncc6ccccc56)n4)cc3)n2)cn1	38*	4	>19
CS(=O)(=O)c1ccc(N2CCc3ccccc3C2)cc1	nt	10	nt
O=C(COC(=O)c1cccc(N2C(=O)C3C4C=CC(C4)C3C2=O)c1)c1ccc([N+](=O)[O-])cc1 (stereo not given)	nt	-12	nt
COc1cc2nc(Nc3ccccc3)nc(Nc3ccc(N4CCOCC4)cc3)c2cc1OC	48*	-12	9.5*
c1ccc(CN2CCC(c3nc4ccc(-c5ccncc5)cc4[nH]3)CC2)cc1	6	-2	nt
CC(C)N(CCNC(=O)c1cccc(-c2ccc(N3CCN(C)CC3)cc2)n1)C(C)C	-4	5	nt
